# Compounds with a hit are over-represented: about 8% of the library has one in this group of screens.
# RORgamma inh: qHTS for inhibitors of ROR gamma transcriptional activity | 5.4% of 310,000 active | Drosophila S2 Gal4-RORgamma UAS-luciferase reporter, 20 h | Potency, µM (doses to about 53.6 µM), without a hit: at the highest dose activity change, negative = inhibition, usual class: inhibitors; also: potency is read from the fitted curve at half-maximal effect; nearly all actives have a fitted effect of over 60% in size
# Target sequence (P51450 whole entry, looked up, the tested form may be a part): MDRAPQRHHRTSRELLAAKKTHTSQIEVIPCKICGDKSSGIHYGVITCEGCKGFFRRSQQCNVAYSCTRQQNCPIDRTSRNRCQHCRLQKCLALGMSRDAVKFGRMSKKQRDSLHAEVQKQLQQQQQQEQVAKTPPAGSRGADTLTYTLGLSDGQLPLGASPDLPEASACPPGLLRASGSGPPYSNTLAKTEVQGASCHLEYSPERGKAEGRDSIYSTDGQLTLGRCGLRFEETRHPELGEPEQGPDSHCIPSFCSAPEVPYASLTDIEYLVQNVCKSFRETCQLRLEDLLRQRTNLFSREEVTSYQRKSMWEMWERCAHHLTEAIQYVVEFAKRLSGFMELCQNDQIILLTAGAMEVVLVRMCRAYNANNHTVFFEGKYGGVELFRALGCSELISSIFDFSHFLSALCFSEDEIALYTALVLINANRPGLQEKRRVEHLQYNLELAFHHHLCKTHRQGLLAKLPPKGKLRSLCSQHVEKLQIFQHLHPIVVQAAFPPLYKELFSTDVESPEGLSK
#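 Luminescence from a UAS-regulated Photinus luciferase reporter in stably transfected Drosophila Schneider cells is measured; decreased signal marks ROR gamma inhibition. Fusion expression is induced by 700 uM copper sulfate for 20 hr.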
# ELG1 DNA repair: qHTS screen for small molecules that inhibit ELG1-dependent DNA repair in human embryonic kidney (HEK293T) cells expressing luciferase-tagged ELG1. HEK293T ELG1-luciferase reporter, luminescence, 16 h; DNA damage induced by 5-fluorouridine. Potency, µM (titrated, usually from 46.1 µM), inactives show at the top dose activity change, negative = inhibition, hits mostly inhibitors. 2.3% of 330,000 active; also: potency is read from the fitted curve at half-maximal effect; nearly all actives have a fitted effect of over 55% in size
#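 DMSO vehicle served as the neutral condition. Each well held 2,000 cells given 5-fluorouridine plus compound; after 16 hr at 37 °C/5% CO2, ONE-Glo was added and luciferase measured 30 min later.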
# VP16 counter: VP16 counterscreen qHTS for inhibitors of ROR gamma transcriptional activity. AID 2546, 2010. 3.5% of 310,000 active. Drosophila S2 Gal4-VP16 UAS-luciferase, luminescence, 20 h. Potency, µM (highest dose often 53.6 µM), without a hit: at the highest dose activity, negative = inhibition, hits mostly inhibitors;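 also: Gal4-VP16 expression switched on by copper sulfate through the metallothionein promoter; potency is read from the fitted curve at half-maximal effect; nearly all actives have a fitted effect of over 50% in size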
# FBPA coupling cs: qHTS Assay for Inhibitors of Fructose-1,6-bisphosphate Aldolase from Giardia Lamblia: Coupling assay counterscreen; AID 2472, 2010; activity change, negative = inhibition, % at 58.2 µM, hits read low; coupling enzyme system counterscreen, AmpLite Red fluorescence; 0.67% of 290,000 active; in the data active = activity change below about -30%
#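 Final compound at 57.5 uM, incubated 10 min at RT with coupling enzyme reagent (glyceraldehyde-3-phosphate), then 20 min with substrate and AmpLite Red detection. Fluorescence read at 525/598 nm; tests interference with the coupling assay, not aldolase inhibition.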
# TSHR antag: Antagonists of the Thyroid Stimulating Hormone Receptor: HTS campaign. activity change, negative = inhibition, % at 11.5 µM. 0.2% of 330,000 active. TSHR-expressing cells, TSH-stimulated cAMP HTRF, 2 h; active compounds read low. AID 504810, 2011. Thyrotropin receptor (Homo sapiens), P16473;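 active = activity change below a set negative limit, meaning inhibition stronger than a set level, cut at about -70% in these data; inconclusive = activity change between two set negative limits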
#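 Read-out is FRET at 665 nm (cryptate excitation 337 nm) from a cryptate-tagged anti-cAMP antibody, competed by cell cAMP against cAMP-d2. Compounds are tested on freshly harvested TSHR cells challenged with 4nM TSH (EC80) for 2 hours at 37 deg C.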
# * = called active by the depositor; ? = inconclusive; . = no result given. Unless noted, calls follow the shape of the dose curve; as a rule, active = well fitted curve in the direction sought with a large enough effect; inconclusive = small, poorly fitted or top-dose-only effect, or another doubt; inactive = no such curve, though single readings can be large; an effect the other way counts as inactive or inconclusive. % is scaled to controls: 0 for no effect and ±100 for the full control effect.
SMILES,RORgamma inh,ELG1 DNA repair,VP16 counter,FBPA coupling cs,TSHR antag
Cc1ccc(/C=N/Nc2nc(Cl)c(Cl)cc2Cl)s1,11µM*,?,?,2,-8
C/C(=N\NC(=O)COc1ccc(C(C)(C)C)cc1)c1ccc(OC(F)F)cc1,?,0%,?,-2,-9
CC(C)COc1cccc(C(=O)NC(=S)Nc2cccc(NC(=O)c3ccccc3Cl)c2)c1,6.3µM*,-17%,5.6µM*,-2,7
CCOC(=O)N1CCN(c2c(N3CCN(c4ccccc4F)CC3)c(=O)c2=O)CC1,8%,?,-7%,0,2
CCc1ccc(OCC(=O)OC(C)C(=O)Nc2ccc(Cl)cn2)cc1 (stereo not given),.,6%,.,.,-9
Cc1ccc(C)c(NC(=O)C2CCN(C(=O)c3cccs3)CC2)c1,-19%,-5%,-3%,-1,1
O=C(O)CCN1C(=O)/C(=C\c2ccncc2)SC1=S,-11%,13%,10%,-1,8
Cc1ccc(C)c(-n2c(Cc3cccs3)n[nH]c2=S)c1,7.1µM*,-1%,3.2µM*,-1,-6
COc1cccc(CN(C)C(=O)C23CC4CC(CC(NC(C)=O)(C4)C2)C3)c1OC,19%,7%,-6%,.,9
CC(=O)c1c(C)[nH]c(C(=O)OCn2nnc3ccccc3c2=O)c1C,1%,18µM*,5%,5,2
COCCN(C(=O)c1cccc(N2C(=O)CCC2=O)c1)c1nc(-c2ccc([N+](=O)[O-])cc2)cs1,.,5.8µM*,.,.,-29
O=C(/C=C/c1ccc(O)c(O)c1)c1ccccc1O,-21%,?,?,-7,-12
CC(c1nccs1)N(C)c1nc2nonc2nc1NC1CC1 (stereo not given),-12%,-18%,6%,-5,6
Cc1ccc2nc(/C(C#N)=C\c3ccc([N+](=O)[O-])o3)[nH]c2c1,5.6µM*,-17%,3.2µM*,.,-27
Cc1ccc(S(=O)(=O)CC(=O)N2CCN(c3ccc([N+](=O)[O-])cc3)CC2)cc1,.,10µM*,.,.,15
COc1cc(/C=N/NC(=O)c2cc(-c3ccccc3)sc2N)cc(OC)c1OC,14%,23µM*,1%,1,-3
O=C(c1csnn1)N1CCC[C@@]2(CCN(Cc3ccccc3)C2)C1,12%,.,-13%,2,.
S=C(NCCC(c1ccccc1)c1ccccc1)Nc1ccc(Cl)cc1,7.9µM*,-4%,?,0,-35
Cn1nc(C(C)(C)C)cc1C(=O)NCc1ccc(N2CCCC2=O)cc1,?,-22%,0.56µM*,1,-22
Nc1[nH]c(N=NC(=O)c2ccccc2)c2ccccc12,8.9µM*,?,?,-7,-3
CN(C)c1ccc(-c2cncnc2Nc2ccc(F)cc2)cc1,-16%,.,?,-22,.
Cc1cc(N/N=C/c2ccccc2Br)nc2ccccc12,0.56µM*,?,16µM*,-2,-4
COc1ccc(/C=C/C(=O)c2cc(Cl)ccc2O)c(OC)c1,14%,?,29%,0,-17
CCN(Cc1ccccc1)S(=O)(=O)c1cc2[nH]c(=O)c(=O)[nH]c2cc1C,-24%,12%,-5%,1,7
NC(=O)N(N)c1nc(N2CCCC2)nc(N2CCCC2)n1,.,7%,.,.,-8
SMILES,RORgamma inh,ELG1 DNA repair,VP16 counter,FBPA coupling cs,TSHR antag
Cc1ccccc1C(=O)NNc1ncnc2c1cnn2C,?,9%,-1%,0,21
CCCc1ccc(OCc2ccc(C(=O)N3CCSCC3)o2)cc1,?,?,-9%,1,1
O=C(O)CCn1cc(/C=C/C(=O)c2ccc(Cl)cc2)c(-c2ccc(Br)cc2)n1,7.1µM*,?,?,11,-17
Cc1cnc(C(=O)OCc2csc(CC(=O)Nc3ccccc3C)n2)cn1,-22%,0%,-10%,.,35
NC(N)=NC(N)=Nc1cccc2ccccc12,5%,-13%,1%,-23,23
CCc1ccc(O)c(N=Cc2cccc(C)c2O)c1,11µM*,2%,?,-1,5
Cn1cc(C(=O)N/N=C/C=C/c2ccccc2)ccc1=O,?,?,?,-2,-10
C[C@@H]1NC(=O)N(c2ccc(F)cc2)C1=O,2%,-1%,5%,3,18
COc1ccc2c(c1)C(=O)[C@@H](OC(=O)NCCc1ccc(OC)c(OC)c1)[C@H](c1ccc(OC)c(Br)c1)O2,-13%,.,-3%,0,.
C=CCn1c(SCC(=O)Nc2ccc(NC(=O)c3ccco3)c(OC)c2)nnc1-c1ccncc1,6%,-8%,0%,-2,3
CCOc1ccccc1Nc1nc(N)nc(CN(C)C2CCCCC2)n1,11µM*,-9%,-9%,0,3
COc1cccc2nc3cc(C)c(C)cc3nc12,10µM*,?,?,-39*,-12
O=C(NCCNC(=O)c1ccco1)c1ccco1,16µM*,-2%,7%,0,7
O=[N+]([O-])c1cccc(/C=N/n2c(COc3ccccc3)n[nH]c2=S)c1,13µM*,-4%,?,-15,2
O=C(CN1C(=O)NC2(CCCC2)C1=O)OCCOc1ccc(Cl)cc1Cl,.,10%,.,.,-17
COc1ccc(NC(=S)N2CCCC2)cc1OC,0%,-6%,4%,-3,-14
O=C(NC(=S)Nc1ccc(N2CCOCC2)cc1)c1cccs1,2.8µM*,?,?,-1,4
CCOc1cc2[nH]c(=S)n(C3CCN(Cc4ccccc4)CC3)c(=O)c2cc1OCC,?,2%,?,2,-1
N#C/C(=C\c1ccc(O)c(O)c1)C(=O)OCCc1cccs1,-22%,.,-2%,2,.
COCCNC(=S)NNC(=O)CSCc1ccc(Cl)cc1Cl,10µM*,?,-28%,2,-7
O=C(COc1ccc(Cl)cc1Cl)Nc1nnc(C2=COCCO2)o1,3.2µM*,?,4.5µM*,-1,-5
CCC[C@@H](CN[C@@H](CNC)[C@H](C)CC)NCC1CCC(C(C)(C)C)CC1 (stereo not given in full),11µM*,2%,?,1,6
CCCCCCCCC/C(=N\O)c1ccccn1,3.5µM*,?,11µM*,-1,-2
S=C1NCCc2ccc(Cl)cc2C1c1ccccc1 (stereo not given),1.3µM*,0%,2.5µM*,-1,-7
